# Experimental data from PubChem BioAssay (NCATS).
# Records with an inconclusive call do not appear. Where a call stands in place of a potency, no number is given. Activity calls are given as the source filed them. Unless noted, calls follow the shape of the dose curve; as a rule, active = well fitted curve in the direction sought with a large enough effect; inconclusive = small, poorly fitted or top-dose-only effect, or another doubt; inactive = no such curve, though single readings can be large; an effect the other way counts as inactive or inconclusive.
# How the values were obtained:
# [1] = Primary qHTS for inhibitors of La Crosse Virus (LACV) - induced cell death in SH-SY5Y cells (AID 1508616); settings: SH-SY5Y LACV cytopathicity rescue, ATP luminescence, 6 d; series mostly up to 4.29 µM;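 also: top concentration of the series differs between compounds; higher means more rescue of cells from virus-induced death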
# Procedure, shortened: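 Readout was luminescence from ATPLite 1step added after a 6-day LACV infection (0.01 MOI) of SH-SY5Y cells that had received pin-transferred compound 24 hr after seeding.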
# [2] = Primary qHTS for small molecule stabilizers of the endoplasmic reticulum resident proteome: Secreted ER Calcium Modulated Protein (SERCaMP) assay (AID 1508630); settings: SH-SY5Y GLuc-SERCaMP (Gaussia luciferase released on ER calcium loss) secretion, thapsigargin, luminescence; series mostly up to 38.4 µM; also: potency is read from the fitted curve at half-maximal effect
# Procedure, shortened: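 GLuc-SERCaMP-expressing SH-SY5Y cells, pretreated 16 h with compound, are challenged with thapsigargin to empty ER calcium stores; after 4 h, coelenterazine is added directly to the medium and luminescence is imaged.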
# [3] = target: Papain (Carica papaya) (UniProt P00784); test: Primary qHTS assay for inhibitors of the protease papain (AID 1645873); settings: papain Z-FR-AMC cleavage, AMC fluorescence; series mostly up to 49.8 µM;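 also: papain turnover of Z-FR-AMC read as the AMC fluorescence gain over 10 min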; also: potency is read from the fitted curve at half-maximal effect
# Chain of Papain (Carica papaya) (P00784 whole entry, looked up, the tested form may be a part): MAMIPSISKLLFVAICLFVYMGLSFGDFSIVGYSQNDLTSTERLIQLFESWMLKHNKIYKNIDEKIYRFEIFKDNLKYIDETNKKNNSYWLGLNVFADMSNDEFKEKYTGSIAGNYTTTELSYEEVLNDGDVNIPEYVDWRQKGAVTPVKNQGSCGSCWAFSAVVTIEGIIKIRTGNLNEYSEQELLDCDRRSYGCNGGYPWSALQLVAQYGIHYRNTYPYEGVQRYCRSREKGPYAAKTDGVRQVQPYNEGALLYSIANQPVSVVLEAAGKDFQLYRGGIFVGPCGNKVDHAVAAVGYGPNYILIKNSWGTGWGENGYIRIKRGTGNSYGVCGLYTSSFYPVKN
# [4] = Primary qHTS for inhibitors of nuclear receptor binding SET domain protein 2 (NSD2) in an isogenic RCH-ACV NSD2 p.E1099K mutant (9B) (AID 1645876); settings: RCH-ACV NSD2 E1099K (9B) viability, CellTiter-Glo, 72 h; series mostly up to 44.9 µM; also: nearly all actives have a fitted effect of over 70% in size; also: potency is read from the fitted curve at half-maximal effect
# [5] = Primary qHTS for inhibitors of nuclear receptor binding SET domain protein 2 (NSD2) in an RCH-ACV wild type WT cells (2C) (AID 1645877); settings: RCH-ACV (leukaemia line) NSD2 WT (2C) viability, CellTiter-Glo, 72 h; series mostly up to 44.9 µM; also: nearly all actives have a fitted effect of over 70% in size; also: potency is read from the fitted curve at half-maximal effect
# [6] = Validation qHTS assay for inhibitors of Activation Induced Cytidine Deaminase (AID): UDG Counterscreen signal (AID 1347427); settings: biochemical UDG counterscreen, fluorescence signal; series mostly up to 115 µM
# Procedure, shortened: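 Counterscreen read of UDG activity (2 U/mL, 4/3x) in the FRET deamination format with AID (1 uM, 4/3x), DJC20/DJC23 substrates (250 nM, 4x), 4 h at room temperature. NaOH stop, fluorescence at 560 ex/665 em.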
# [7] = target: Single-stranded DNA cytosine deaminase (Homo sapiens) (UniProt Q9GZX7); test: Validation qHTS assay for inhibitors of Activation Induced Cytidine Deaminase (AID): AID signal (AID 1347429); settings: Recombinant AID, FRET ssDNA deamination with UDG, fluorescence; series mostly up to 115 µM; also: potency is read from the fitted curve at half-maximal effect
# Chain of Single-stranded DNA cytosine deaminase (Homo sapiens) (Q9GZX7 whole entry, looked up): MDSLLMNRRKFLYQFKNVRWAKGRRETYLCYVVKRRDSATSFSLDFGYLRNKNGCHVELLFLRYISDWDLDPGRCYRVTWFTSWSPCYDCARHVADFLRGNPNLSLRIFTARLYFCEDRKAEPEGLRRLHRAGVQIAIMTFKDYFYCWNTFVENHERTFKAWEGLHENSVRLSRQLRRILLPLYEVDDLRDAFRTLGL
# Procedure, shortened: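 In this coupled qHTS, AID deaminates a FRET-labelled ssDNA substrate in the presence of UDG over 4 hr at room temperature. Compounds span up to 114 uM final.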
# [8] = target: Calcium and integrin-binding protein 1 (Homo sapiens) (UniProt Q99828); test: Validation qHTS for Identification of Calcium Integrin Binding protein 1 (CIB1) Competitor (AID 1508618); settings: CIB1-GST / FITC-alphaIIb peptide fluorescence polarization; series mostly up to 114 µM
# Chain of Calcium and integrin-binding protein 1 (Homo sapiens) (Q99828 whole entry, looked up): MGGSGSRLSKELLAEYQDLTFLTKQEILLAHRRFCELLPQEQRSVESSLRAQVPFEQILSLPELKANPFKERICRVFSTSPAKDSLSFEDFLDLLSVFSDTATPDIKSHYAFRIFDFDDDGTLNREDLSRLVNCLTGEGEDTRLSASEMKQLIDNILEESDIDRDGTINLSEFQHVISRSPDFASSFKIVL
# Procedure, shortened: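 Fluorescence polarization with 1 uM CIB1-GST and 100 nM FITC-alphaIIb peptide in HEPES pH 7.4, NaCl, 5 mM CaCl2, Tween20. Compounds at up to 114 uM final, preincubated with protein 15 min; read after 15 min more at RT.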
# [9] = target: Cytochrome P450 2D6 (Homo sapiens) (UniProt P10635); test: Cytochrome P450 family 2 subfamily D member 6 (CYP2D6) small molecule antagonists: luciferase biochemical (cell-free) qHTS assay (AID 1645840; active = well fitted curve in the direction sought with a large enough effect in the repeat runs; an effect the other way counts as inactive or inconclusive; also: nearly all actives have a fitted effect of over 55% in size; also: potency is read from the fitted curve at half-maximal effect); settings: P450-Glo CYP2D6 enzyme, luciferin luminescence, 1 h; series mostly up to 57.4 µM
# Chain of Cytochrome P450 2D6 (Homo sapiens) (P10635 whole entry, looked up): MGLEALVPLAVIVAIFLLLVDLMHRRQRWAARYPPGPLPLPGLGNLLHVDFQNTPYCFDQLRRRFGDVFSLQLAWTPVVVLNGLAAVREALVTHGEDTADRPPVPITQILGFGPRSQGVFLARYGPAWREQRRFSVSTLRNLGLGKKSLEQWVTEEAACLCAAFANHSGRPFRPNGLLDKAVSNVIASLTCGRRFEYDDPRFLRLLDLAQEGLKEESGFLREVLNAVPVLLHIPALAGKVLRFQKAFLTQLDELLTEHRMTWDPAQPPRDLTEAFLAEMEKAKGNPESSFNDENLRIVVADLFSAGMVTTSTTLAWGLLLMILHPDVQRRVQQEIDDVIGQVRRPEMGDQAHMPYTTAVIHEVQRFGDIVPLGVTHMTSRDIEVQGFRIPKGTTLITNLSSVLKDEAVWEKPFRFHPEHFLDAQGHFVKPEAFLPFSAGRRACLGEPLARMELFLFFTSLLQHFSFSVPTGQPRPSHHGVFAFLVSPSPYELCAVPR
# Procedure, shortened: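 P450-Glo luminescent screen: recombinant CYP2D6 enzyme–proluciferin substrate mix preincubated with compound 10 min at room temperature, then NADPH regeneration added for 1 h at room temperature. Detection reagent added for 20 min; luciferin light read as relative luminescence units.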
# [10] = target: Cytochrome P450 2C9 (Homo sapiens) (UniProt P11712); test: Cytochrome P450 family 2 subfamily C member 9 (CYP2C9) small molecule antagonists: luciferase biochemical (cell-free) qHTS assay (AID 1645842; active = well fitted curve in the direction sought with a large enough effect in the repeat runs; an effect the other way counts as inactive or inconclusive; also: nearly all actives have a fitted effect of over 55% in size; also: potency is read from the fitted curve at half-maximal effect); settings: P450-Glo CYP2C9 enzyme assay, luciferin luminescence; series mostly up to 57.4 µM
# Chain of Cytochrome P450 2C9 (Homo sapiens) (P11712 whole entry, looked up): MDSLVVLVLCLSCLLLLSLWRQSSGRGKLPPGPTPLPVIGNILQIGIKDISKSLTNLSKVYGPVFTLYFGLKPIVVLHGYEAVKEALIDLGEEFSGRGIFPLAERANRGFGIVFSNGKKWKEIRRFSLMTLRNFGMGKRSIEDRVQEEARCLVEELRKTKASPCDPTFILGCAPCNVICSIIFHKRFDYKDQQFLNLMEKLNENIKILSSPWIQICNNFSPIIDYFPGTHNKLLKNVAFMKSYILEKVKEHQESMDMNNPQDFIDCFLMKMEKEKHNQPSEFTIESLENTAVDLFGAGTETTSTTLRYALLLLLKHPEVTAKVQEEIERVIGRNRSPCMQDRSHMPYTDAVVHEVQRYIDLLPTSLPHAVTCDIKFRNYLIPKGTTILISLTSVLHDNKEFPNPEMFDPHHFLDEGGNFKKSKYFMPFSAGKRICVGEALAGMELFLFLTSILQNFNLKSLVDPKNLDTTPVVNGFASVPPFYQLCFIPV
# Procedure, shortened: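 Luminescence, after 20 min with luciferin detection reagent, reflected CYP2C9 turnover during a 1 h NADPH-driven reaction at 37C. Enzyme-substrate mix contained 0.4% bovine serum albumin and was preincubated with compound 10 min at room temperature.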
# [11] = target: Protein phosphatase 1D (Homo sapiens) (UniProt O15297); test: Rhodamine-PBP qHTS Assay for Modulators of WT P53-Induced Phosphatase 1 (WIP1) (AID 1347425); settings: recombinant WIP1, Rhodamine-PBP phosphate fluorescence, real-time; series mostly up to 57.5 µM
# Chain of Protein phosphatase 1D (Homo sapiens) (O15297 whole entry, looked up): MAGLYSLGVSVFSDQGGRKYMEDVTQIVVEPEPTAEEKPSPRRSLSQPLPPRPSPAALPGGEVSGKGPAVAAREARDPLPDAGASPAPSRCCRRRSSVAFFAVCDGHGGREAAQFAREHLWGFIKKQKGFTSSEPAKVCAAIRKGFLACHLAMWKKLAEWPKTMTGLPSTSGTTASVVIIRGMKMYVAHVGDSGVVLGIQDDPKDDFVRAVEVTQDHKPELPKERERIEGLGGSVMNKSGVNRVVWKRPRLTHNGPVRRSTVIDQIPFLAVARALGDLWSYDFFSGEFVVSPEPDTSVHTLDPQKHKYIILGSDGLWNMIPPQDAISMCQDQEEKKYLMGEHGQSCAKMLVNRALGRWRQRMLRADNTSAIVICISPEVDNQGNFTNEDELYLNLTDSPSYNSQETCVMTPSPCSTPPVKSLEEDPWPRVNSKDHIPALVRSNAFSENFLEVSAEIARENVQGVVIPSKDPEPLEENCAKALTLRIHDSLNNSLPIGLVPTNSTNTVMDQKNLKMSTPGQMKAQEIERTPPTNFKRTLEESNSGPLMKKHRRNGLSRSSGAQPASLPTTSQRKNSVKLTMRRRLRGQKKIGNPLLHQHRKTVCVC
# Procedure, shortened: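 WIP1 (5 nM final) was preincubated with compound for 1 hour at room temperature. It then dephosphorylated 10 uM VEPPL-pS-QETFS peptide in Tris-HCl pH 7.5 with 30 mM MgCl2. Released Pi was detected by 10 uM Rh-PBP fluorescence (ex 525/em 598 nm) read at 1-min intervals for 11 min, as delta f1 - f0.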
# [12] = target: Calcium and integrin-binding protein 1 (Homo sapiens) (UniProt Q99828); test: Primary qHTS for Identification of Calcium Integrin Binding Protein 1 (CIB1) Competitor (AID 1508620); settings: CIB1-GST / FITC-alphaIIb peptide fluorescence polarization; series mostly up to 114 µM;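 also: GST tagged CIB1 binding a fluorescein labelled alphaIIb integrin peptide tracer; top concentration of the series differs between compounds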
# Procedure, shortened: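 CIB1-GST (1 uM final) and compound incubated 15 min at room temperature before adding FITC-alphaIIb peptide tracer (100 nM final). Competition for binding read by fluorescence polarization (ex 480, em 540) after another 15 min at room temperature.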
# [13] = A High-Content qHTS Against Drug Library for the Identification of Small Molecules that Inhibit DYT1 Early Onset Primary Dystonia-Associated Cell Pathology (AID 1645839; calls by dose curve); settings: HEK293 Flp-In EGFP-delE TorsinA, punctate imaging, 48 h; series mostly up to 46.1 µM
# Procedure, shortened: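 In this high-content image screen, delE TorsinA mislocalization in inducible Flp-In 293 cells is scored as %pathology, with cell count serving as the counterscreen. Compound exposure lasts 48 h under tetracycline induction in reduced-serum medium.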
# [14] = target: Protein phosphatase 1D (Homo sapiens) (UniProt O15297); test: RapidFire Mass Spectrometry qHTS Assay for Modulators of WT P53-Induced Phosphatase 1 (WIP1) (AID 1347424); settings: WIP1 dephosphorylation of phosphopeptide, RapidFire MS; series mostly up to 63 µM;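 also: amount of dephosphorylated VEPPL-S-QETFS peptide product formed by WIP1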
# Procedure, shortened: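 10 nM WIP1 + cpd, 1 h RT; + 2 uM VEPPL-pS-QETFS, 5 min RT; stop 0.5% formic acid; labelled product standard 1 uM; RapidFire MS. Buffer 50 mM Tris pH 7.5, 30 mM MgCl2, 1 mM TCEP.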
smiles,measurement,setting,value
COc1cc(NS(C)(=O)=O)ccc1Nc1c2ccccc2nc2ccccc12,Potency,[1],inactive
same,Potency,[2],inactive
same,Potency,[3],22.4 µM (active)
same,Potency,[4],0.417 µM (active)
same,Potency,[5],0.332 µM (active)
N[C@H](CO)C(=O)O,outcome,[6],inactive
same,Potency,[7],inactive
same,Potency,[1],inactive
same,outcome,[8],inactive
same,Potency,[2],inactive
same,Potency,[9],inactive
same,Potency,[10],inactive
same,Potency,[3],inactive
CNCCC(Oc1ccccc1C)c1ccccc1 (centres undefined),outcome,[6],inactive
same,Potency,[7],inactive
same,Potency,[1],inactive
same,outcome,[8],inactive
same,Potency,[2],inactive
CC(C)COC(=O)OCN1C(=O)CN(CCN2CC(=O)N(COC(=O)OCC(C)C)C(=O)C2)CC1=O,outcome,[6],inactive
same,Potency,[7],inactive
same,Potency,[1],inactive
same,outcome,[8],inactive
same,Potency,[2],inactive
same,Potency,[3],inactive
C[C@@H]1C(=O)NC2=Nc3cccc(Cl)c3CN21,outcome,[6],inactive
same,Potency,[7],inactive
same,Potency,[1],inactive
same,outcome,[8],inactive
same,Potency,[3],inactive
CN(C)/N=N/c1nc[nH]c1C(N)=O,outcome,[11],inactive
same,Potency,[1],inactive
same,Potency,[12],inactive
same,Potency,[2],inactive
same,Potency,[13],inactive
same,Potency,[4],inactive
same,Potency,[5],inactive
N[C@@H](Cc1cnc[nH]1)C(=O)O,outcome,[6],inactive
same,Potency,[7],inactive
same,outcome,[8],inactive
same,Potency,[2],inactive
same,Potency,[3],inactive
CC1(C)CCC(NC(=O)[C@@H](N)CCC(=O)O)CC1,outcome,[6],inactive
same,Potency,[7],inactive
same,Potency,[1],inactive
same,outcome,[8],inactive
same,Potency,[2],inactive
same,Potency,[3],inactive
C[C@]12CC[C@@H]3c4ccc(O)cc4CC[C@H]3[C@@H]1CC[C@@H]2O,outcome,[6],inactive
same,Potency,[7],inactive
same,Potency,[2],inactive
same,Potency,[9],inactive
same,Potency,[10],inactive
same,Potency,[3],inactive
same,Potency,[4],16.6 µM (active)
same,Potency,[5],7.42 µM (active)
CC(C)C[C@H]1C(=O)N2CCC[C@H]2[C@]2(O)O[C@](NC(=O)[C@@H]3C=C4c5cccc6[nH]c(Br)c(c56)C[C@H]4N(C)C3)(C(C)C)C(=O)N12,outcome,[6],inactive
same,Potency,[7],inactive
same,Potency,[1],inactive
same,outcome,[8],inactive
same,Potency,[9],inactive
same,Potency,[10],3.38 µM (active)
CC[C@H](C)C(=O)O[C@H]1CCC=C2C=C[C@H](C)[C@H](CC[C@@H]3C[C@@H](O)CC(=O)O3)[C@H]21,outcome,[6],inactive
same,Potency,[7],inactive
same,Potency,[1],inactive
same,outcome,[8],inactive
same,Potency,[2],2 µM (active)
same,Potency,[3],inactive
same,Potency,[4],14.8 µM (active)
same,Potency,[5],14.8 µM (active)
CNCCC=C1c2ccccc2CCc2ccccc21,outcome,[6],inactive
same,Potency,[7],inactive
same,outcome,[8],inactive
same,Potency,[2],inactive
same,Potency,[9],4.77 µM (active)
same,Potency,[10],inactive
same,Potency,[3],inactive
same,Potency,[4],23.1 µM (active)
same,Potency,[5],20.6 µM (active)
C=C(CC)C(=O)c1ccc(OCC(=O)O)c(Cl)c1Cl,Potency,[14],inactive
same,Potency,[2],inactive
same,Potency,[9],inactive
same,Potency,[10],3.89 µM (active)
same,Potency,[4],21.1 µM (active)
CC(=O)O[C@H]1C[C@@H]2CC[C@@H]3[C@H](CC[C@@]4(C)[C@H]3C[C@H]([N+]3(C)CCCCC3)[C@@H]4OC(C)=O)[C@@]2(C)C[C@@H]1[N+]1(C)CCCCC1,outcome,[6],inactive
same,Potency,[7],7.94 µM (active)
same,Potency,[1],inactive
same,outcome,[8],inactive
same,Potency,[2],inactive
same,Potency,[3],inactive
